Measurements taken from PubChem BioAssay (Tox21).
Where “and” joins values, the source holds several entries; their conditions need not be identical. Identical values can stand only once. Results filed as inconclusive are left out. A call without a number means that no potency is given here. A structure can be active in one record and inactive in another. Calls of active or inactive are those of the source. Calls come from the whole dose curve; as a rule, active = well fitted curve in the direction sought with a large enough effect in the repeat runs; inconclusive = weak or mixed curves; inactive = no such curve, though single readings can be large; an effect the other way counts as inactive or inconclusive.

Columns and labels:
[1] = Caspase-3/7 induction in CHO-K1 cells by small molecules, qHTS assay (AID 1346980); note: nearly all actives have a fitted effect of over 15% in size
Method in brief: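 Wild-type CHO-K1 cells exposed to compounds for 17hr at 37 C, 5% CO2. Caspase-3/7 activity then measured by Caspase-Glo 3/7 luminescence after 30min at room temperature.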

[2] = Caspase-3/7 induction in HepG2 cells by small molecules, qHTS cell viability counter screen (AID 1346981); note: series mostly up to about 92 µM; nearly all actives have a fitted effect of over 30% in size
Method in brief: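 Fluorescence read-out of live-cell protease activity (CellTiter-Fluor) after 1 hr with reagent. This was measured in the same wells as the caspase-3/7 luminescence, on HepG2 cells exposed to DMSO-dissolved compounds for 16 hr at 37 C.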

[3] = target: Nuclear receptor subfamily 1 group I member 2 (Homo sapiens) (UniProt O75469); assay: Human pregnane X receptor (PXR) small molecule agonists, qHTS assay (AID 1346982); note: nearly all actives have a fitted effect of over 35% in size; note: potency is the fitted concentration of half-maximal effect
Chain of Nuclear receptor subfamily 1 group I member 2 (Homo sapiens) (O75469 whole entry, looked up): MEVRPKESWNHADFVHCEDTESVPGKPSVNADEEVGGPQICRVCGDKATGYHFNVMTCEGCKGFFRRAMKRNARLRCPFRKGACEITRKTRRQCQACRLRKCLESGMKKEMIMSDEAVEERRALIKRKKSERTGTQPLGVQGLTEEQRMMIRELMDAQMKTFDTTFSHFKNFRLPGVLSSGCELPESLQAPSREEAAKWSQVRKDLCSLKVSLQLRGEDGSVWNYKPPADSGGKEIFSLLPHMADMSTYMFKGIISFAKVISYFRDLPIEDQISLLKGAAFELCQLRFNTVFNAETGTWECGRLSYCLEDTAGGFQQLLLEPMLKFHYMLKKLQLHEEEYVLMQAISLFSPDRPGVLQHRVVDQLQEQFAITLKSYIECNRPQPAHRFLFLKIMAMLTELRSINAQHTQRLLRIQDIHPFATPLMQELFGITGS
Method in brief: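 HepG2 PXR-Luc reporter line, 5% charcoal-stripped FBS; 5 hr pre-incubation, compound (DMSO) 24 hr at 37 C/5% CO2; ONE-Glo 30 min RT; luminescence read-out.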

[4] = target: Cytochrome P450 2C9 (Homo sapiens) (UniProt P11712); assay: Cytochrome P450 Family 2 Subfamily C Member 9 (CYP2C9) small molecule antagonists: luciferase reporter qHTS assay (AID 1671198); note: nearly all actives have a fitted effect of over 50% in size; note: potency is the fitted concentration of half-maximal effect
Chain of Cytochrome P450 2C9 (Homo sapiens) (P11712 whole entry, looked up): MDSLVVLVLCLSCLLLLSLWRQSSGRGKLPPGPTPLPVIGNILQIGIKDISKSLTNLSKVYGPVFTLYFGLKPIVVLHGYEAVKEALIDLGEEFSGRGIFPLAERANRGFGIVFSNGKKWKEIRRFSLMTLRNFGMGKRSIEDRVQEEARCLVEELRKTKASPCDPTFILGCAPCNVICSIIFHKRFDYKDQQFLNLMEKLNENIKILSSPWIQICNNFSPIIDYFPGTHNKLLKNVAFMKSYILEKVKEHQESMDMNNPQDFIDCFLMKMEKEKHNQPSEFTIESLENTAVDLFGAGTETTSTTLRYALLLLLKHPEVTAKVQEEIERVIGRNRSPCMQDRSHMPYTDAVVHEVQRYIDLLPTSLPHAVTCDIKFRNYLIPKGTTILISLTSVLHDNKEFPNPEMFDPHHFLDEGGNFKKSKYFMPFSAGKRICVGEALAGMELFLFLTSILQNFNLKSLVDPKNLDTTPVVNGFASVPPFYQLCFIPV
Method in brief: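 P450-Glo proluciferin substrate with CYP2C9 enzyme; 10 min RT preincubation, then NADPH regeneration 1 h at 37C; luciferin detection reagent 20 min RT, luminescence in relative luminescence units.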

[5] = target: Cytochrome P450 1A2 (Homo sapiens) (UniProt P05177); assay: Cytochrome P450 Family 1 Subfamily A Member 2 (CYP1A2) small molecule antagonists: luciferase reporter qHTS assay (AID 1671199); note: nearly all actives have a fitted effect of over 50% in size; note: potency is the fitted concentration of half-maximal effect
Chain of Cytochrome P450 1A2 (Homo sapiens) (P05177 whole entry, looked up): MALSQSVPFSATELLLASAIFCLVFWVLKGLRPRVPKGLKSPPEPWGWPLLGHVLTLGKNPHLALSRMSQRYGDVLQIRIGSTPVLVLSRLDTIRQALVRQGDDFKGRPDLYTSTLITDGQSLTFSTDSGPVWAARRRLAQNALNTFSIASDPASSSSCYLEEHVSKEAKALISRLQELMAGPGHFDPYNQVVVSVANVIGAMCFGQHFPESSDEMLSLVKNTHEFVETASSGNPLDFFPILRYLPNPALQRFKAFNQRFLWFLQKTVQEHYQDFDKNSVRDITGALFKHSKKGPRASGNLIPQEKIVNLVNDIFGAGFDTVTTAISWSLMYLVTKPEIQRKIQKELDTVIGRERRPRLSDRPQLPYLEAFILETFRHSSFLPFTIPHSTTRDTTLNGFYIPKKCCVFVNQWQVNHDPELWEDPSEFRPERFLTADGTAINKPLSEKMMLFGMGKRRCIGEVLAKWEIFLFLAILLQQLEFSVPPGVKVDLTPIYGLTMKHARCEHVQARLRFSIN
Method in brief: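 Luminescence readout (relative luminescence units) after luciferin detection reagent, 20 min RT. Preceded by 1 h room-temperature CYP1A2 reaction with NADPH regeneration solution following 10 min compound preincubation with enzyme and proluciferin substrate. Furafylline positive control.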

[6] = target: Voltage-gated inwardly rectifying potassium channel KCNH2 (Homo sapiens) (UniProt Q12809); assay: Human Ether-a-go-go-Related Gene (hERG) channel small molecule antagonists: fluorescence cell-based qHTS assay (AID 1671200);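 note: hERG-expressing U2OS cells given a thallium stimulus after FluxOR II dye loading; series mostly up to about 77 µM; nearly all actives have a fitted effect of over 50% in size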
Chain of Voltage-gated inwardly rectifying potassium channel KCNH2 (Homo sapiens) (Q12809 whole entry, looked up): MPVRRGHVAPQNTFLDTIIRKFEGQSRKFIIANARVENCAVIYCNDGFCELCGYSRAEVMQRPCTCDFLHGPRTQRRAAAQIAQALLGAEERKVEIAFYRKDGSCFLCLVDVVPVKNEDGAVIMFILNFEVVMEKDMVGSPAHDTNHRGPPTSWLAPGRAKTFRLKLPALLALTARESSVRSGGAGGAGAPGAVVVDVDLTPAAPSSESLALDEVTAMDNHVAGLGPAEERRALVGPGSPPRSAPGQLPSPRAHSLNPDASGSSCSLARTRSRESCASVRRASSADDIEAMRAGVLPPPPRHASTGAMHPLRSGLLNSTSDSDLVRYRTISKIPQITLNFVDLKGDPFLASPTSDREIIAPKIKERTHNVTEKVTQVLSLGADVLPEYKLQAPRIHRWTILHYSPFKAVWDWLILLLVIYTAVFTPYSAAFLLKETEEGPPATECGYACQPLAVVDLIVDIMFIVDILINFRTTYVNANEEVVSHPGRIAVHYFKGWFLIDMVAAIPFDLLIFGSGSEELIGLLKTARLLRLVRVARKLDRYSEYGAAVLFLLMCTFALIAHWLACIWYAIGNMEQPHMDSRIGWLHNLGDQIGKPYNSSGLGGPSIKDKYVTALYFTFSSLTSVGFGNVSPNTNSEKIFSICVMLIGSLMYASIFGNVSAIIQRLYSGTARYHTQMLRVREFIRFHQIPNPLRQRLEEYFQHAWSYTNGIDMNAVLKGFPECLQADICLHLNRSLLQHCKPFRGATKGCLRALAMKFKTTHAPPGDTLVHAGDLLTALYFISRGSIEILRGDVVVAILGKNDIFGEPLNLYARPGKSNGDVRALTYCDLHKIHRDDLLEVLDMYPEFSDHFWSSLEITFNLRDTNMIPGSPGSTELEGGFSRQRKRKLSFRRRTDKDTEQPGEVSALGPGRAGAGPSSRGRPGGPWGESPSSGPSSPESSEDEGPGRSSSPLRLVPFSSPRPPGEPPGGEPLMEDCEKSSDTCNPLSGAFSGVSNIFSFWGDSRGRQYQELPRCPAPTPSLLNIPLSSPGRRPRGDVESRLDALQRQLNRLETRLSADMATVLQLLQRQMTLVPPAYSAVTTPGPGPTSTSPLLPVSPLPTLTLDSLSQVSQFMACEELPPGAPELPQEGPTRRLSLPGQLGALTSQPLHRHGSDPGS
Method in brief: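 Cell line hERG-U2OS; dye FluxOR II, 1 h RT dark; Tl+ stimulus; ex 480/em 540 nm, read each second for 2 min.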

[7] = target: Cytochrome P450 3A4 (Homo sapiens) (UniProt P08684); assay: Cytochrome P450 Family 3 Subfamily A Member 4 (CYP3A4) small molecule antagonists: luciferase reporter qHTS assay (AID 1671201); note: nearly all actives have a fitted effect of over 50% in size; note: potency is the fitted concentration of half-maximal effect
Chain of Cytochrome P450 3A4 (Homo sapiens) (P08684 whole entry, looked up): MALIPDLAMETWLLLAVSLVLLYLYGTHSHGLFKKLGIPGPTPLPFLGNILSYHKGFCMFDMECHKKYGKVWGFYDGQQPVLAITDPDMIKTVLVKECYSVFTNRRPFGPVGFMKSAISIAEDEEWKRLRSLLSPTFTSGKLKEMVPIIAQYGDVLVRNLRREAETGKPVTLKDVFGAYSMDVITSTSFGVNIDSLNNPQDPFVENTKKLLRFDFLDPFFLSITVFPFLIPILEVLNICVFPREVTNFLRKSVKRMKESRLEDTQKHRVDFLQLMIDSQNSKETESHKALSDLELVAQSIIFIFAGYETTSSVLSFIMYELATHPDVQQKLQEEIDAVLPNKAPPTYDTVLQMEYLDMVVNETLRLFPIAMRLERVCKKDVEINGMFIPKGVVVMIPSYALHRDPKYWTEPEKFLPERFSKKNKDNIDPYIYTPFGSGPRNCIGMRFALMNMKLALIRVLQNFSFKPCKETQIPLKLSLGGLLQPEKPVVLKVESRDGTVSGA
Method in brief: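 Room-temperature assay throughout: 10 min compound–enzyme/substrate preincubation, 1 h reaction after NADPH regeneration solution, 20 min detection. Luciferin formed from proluciferin substrate is quantified by luminescence.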

[8] = target: Cytochrome P450 2D6 (Homo sapiens) (UniProt P10635); assay: Cytochrome P450 Family 2 Subfamily D Member 6 (CYP2D6) small molecule antagonists: luciferase reporter qHTS assay (AID 1671196); note: nearly all actives have a fitted effect of over 50% in size; note: potency is the fitted concentration of half-maximal effect
Chain of Cytochrome P450 2D6 (Homo sapiens) (P10635 whole entry, looked up): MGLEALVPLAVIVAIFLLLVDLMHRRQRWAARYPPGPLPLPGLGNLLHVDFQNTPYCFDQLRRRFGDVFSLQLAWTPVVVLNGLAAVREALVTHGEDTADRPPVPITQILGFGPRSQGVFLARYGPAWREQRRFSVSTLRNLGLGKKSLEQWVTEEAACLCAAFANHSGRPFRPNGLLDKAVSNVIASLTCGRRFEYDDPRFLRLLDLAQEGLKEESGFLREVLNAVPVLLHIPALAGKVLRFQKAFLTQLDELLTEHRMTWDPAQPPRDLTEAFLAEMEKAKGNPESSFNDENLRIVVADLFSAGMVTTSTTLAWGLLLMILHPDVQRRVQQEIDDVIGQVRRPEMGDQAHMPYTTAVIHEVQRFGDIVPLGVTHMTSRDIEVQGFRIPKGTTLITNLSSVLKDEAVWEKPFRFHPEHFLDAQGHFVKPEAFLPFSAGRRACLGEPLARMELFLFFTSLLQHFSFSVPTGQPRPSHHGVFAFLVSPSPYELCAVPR
Method in brief: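 Luminogenic proluciferin substrate, CYP2D6 enzyme; 10 min RT preincubation with compound, NADPH regeneration system added, 1 h RT. Stop/detection reagent, 20 min RT, luminescence read (RLU). Signal proportional to CYP activity.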

[9] = target: Nuclear receptor subfamily 1 group I member 2 (Rattus norvegicus) (UniProt Q9R1A7); assay: Rat pregnane X receptor (rPXR) activation by small molecules, qHTS assay (AID 1346983); details: rPXR luciferase reporter cells, One-Glo luminescence, 24 h; max activation: stronger effect = higher value; note: nearly all actives have a fitted effect of over 20% in size; note: potency is the fitted concentration of half-maximal effect
Chain of Nuclear receptor subfamily 1 group I member 2 (Rattus norvegicus) (Q9R1A7 whole entry, looked up): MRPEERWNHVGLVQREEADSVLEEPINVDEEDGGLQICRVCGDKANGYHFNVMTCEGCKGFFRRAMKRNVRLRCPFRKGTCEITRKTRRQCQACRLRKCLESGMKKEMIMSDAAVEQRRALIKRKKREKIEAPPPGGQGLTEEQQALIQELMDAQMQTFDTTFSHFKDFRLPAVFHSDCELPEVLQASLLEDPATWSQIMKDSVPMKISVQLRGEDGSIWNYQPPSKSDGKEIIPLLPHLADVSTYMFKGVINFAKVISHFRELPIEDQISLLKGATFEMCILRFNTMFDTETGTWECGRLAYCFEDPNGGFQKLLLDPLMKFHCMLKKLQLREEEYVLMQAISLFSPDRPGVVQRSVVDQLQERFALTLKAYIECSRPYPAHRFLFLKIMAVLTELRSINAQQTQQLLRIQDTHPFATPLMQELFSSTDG
Method in brief: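 Cell-based rPXR activation assay: rPXR cells, 2,000 per well, rested 5hr at 37 C, then exposed to compounds in DMSO for 24 hr at 37 C. Luciferase activity read by One-Glo luminescence after 30 min at room temperature.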

[10] = target: Cytochrome P450 2C19 (Homo sapiens) (UniProt P33261); assay: Cytochrome P450 Family 2 Subfamily C Member 19 (CYP2C19) small molecule antagonists: luciferase reporter qHTS assay (AID 1671197); note: nearly all actives have a fitted effect of over 65% in size; note: potency is the fitted concentration of half-maximal effect
Chain of Cytochrome P450 2C19 (Homo sapiens) (P33261 whole entry, looked up): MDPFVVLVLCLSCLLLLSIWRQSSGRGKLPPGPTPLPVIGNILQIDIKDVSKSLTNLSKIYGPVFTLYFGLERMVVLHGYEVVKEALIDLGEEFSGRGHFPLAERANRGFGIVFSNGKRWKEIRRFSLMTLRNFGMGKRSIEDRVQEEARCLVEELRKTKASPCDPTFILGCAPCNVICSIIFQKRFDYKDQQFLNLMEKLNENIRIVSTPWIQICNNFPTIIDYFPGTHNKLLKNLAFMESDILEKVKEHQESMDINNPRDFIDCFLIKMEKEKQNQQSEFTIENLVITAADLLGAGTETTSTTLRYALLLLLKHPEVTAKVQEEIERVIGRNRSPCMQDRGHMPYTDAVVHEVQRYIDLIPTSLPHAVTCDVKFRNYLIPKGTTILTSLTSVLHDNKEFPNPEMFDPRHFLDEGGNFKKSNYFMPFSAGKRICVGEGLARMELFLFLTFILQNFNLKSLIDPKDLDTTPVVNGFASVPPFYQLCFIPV
Method in brief: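 P450-Glo CYP2C19 screening system; proluciferin substrate; DMSO compound stocks; 10 min RT preincubation; NADPH regeneration, 1 h at 37C; luciferin detection reagent, 20 min RT; luminescence as RLU.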

| SMILES | outcome [1] | Potency [2] | Potency [3] | Potency [4] | Potency [5] | outcome [6] | Potency [7] | Potency [8] | Potency [9] | Potency [10] | max activation [9] |
| --- | --- | --- | --- | --- | --- | --- | --- | --- | --- | --- | --- |
| c1ccc(OCCOc2ccccc2)cc1 | inactive | inactive | 61.1 µM (active) and 24.3 µM (active) | 28.2 µM (active) and 22.4 µM (active) | 15.9 µM (active) and 20 µM (active) | inactive | inactive | – | – | – | – |
| O=C(O)c1ccc2c(c1)C(=O)OC2=O | inactive | inactive | inactive | inactive | inactive | inactive | inactive | inactive | – | – | – |
| CCC(O)OCCCOC (stereo unspecified) | inactive | inactive | 11.1 µM (active) and inactive | inactive | inactive | inactive | inactive | – | – | – | – |
| NNc1nncc2ccccc12 | inactive | inactive | – | – | – | inactive | – | – | 0.112 µM (active) | – | – |
| OCc1cccnc1 | inactive | inactive | – | – | – | inactive | – | – | – | – | – |
| CC(C)(N)CO | inactive | inactive | 60.9 µM (active) and inactive | inactive | inactive | inactive | inactive | inactive | – | – | – |
| O=C(O)c1cc(C(=O)O)cc(S(=O)(=O)O)c1 | inactive | inactive | inactive | inactive | inactive and 39.9 µM (active) | inactive | inactive | – | – | – | – |
| CCCCCCCCCC | inactive | inactive | inactive | inactive and 79.6 µM (active) | inactive | inactive | inactive | inactive | – | – | – |
| CC1CCC(C(C)C)C(O)C1 (stereo unspecified) | inactive | inactive | inactive | inactive | – | inactive | inactive | – | – | – | – |
| O=C(O)CC(C(=O)O)C(CC(=O)O)C(=O)O (stereo unspecified) | inactive | inactive | inactive | inactive | – | inactive | inactive | inactive | – | – | – |
| Cc1occc(=O)c1O | inactive | inactive | inactive | – | inactive | inactive | inactive | inactive | – | – | – |
| c1ccc2scnc2c1 | inactive | inactive | inactive | inactive | – | inactive | inactive | – | – | – | – |
| Nc1ccccc1[N+](=O)[O-] | inactive | inactive | inactive | inactive | 35.9 µM (active) | inactive | inactive | – | – | inactive | – |
| Cc1ccc(N(C)C)cc1 | inactive | inactive | inactive | inactive | inactive | inactive | inactive | – | – | – | – |
| c1c[nH]cn1 | inactive | inactive | inactive | – | inactive | inactive | – | – | – | 84.4 µM (active) | – |
| CC(=O)CC(=O)Nc1ccccc1C | inactive | inactive | inactive | – | 39.9 µM (active) | inactive | inactive | – | – | inactive | – |
| CCc1ccc(CCOc2ccc(CC3SC(=O)NC3=O)cc2)nc1 (stereo unspecified) | inactive | inactive | – | 31.7 µM (active) and 30.9 µM (active) | inactive | inactive | – | inactive | – | inactive | -8.65% (inactive) |
| CCCCCOC(C)=O | inactive | inactive | inactive | 10 µM (active) | inactive | inactive | inactive | – | – | 32.1 µM (active) and inactive | – |
| C=CCOC(=O)c1ccccc1C(=O)OCC=C | inactive | inactive | inactive | 3.93 µM (active) and 5.64 µM (active) | 2.48 µM (active) and 3.56 µM (active) | inactive | 3.12 µM (active) and 6.33 µM (active) | – | – | 1.56 µM (active) and 1.26 µM (active) | – |
| OCCOCCN1CCN(C2=Nc3ccccc3Sc3ccccc32)CC1 | inactive | inactive | – | – | – | – | – | – | – | – | 9.6% (inactive) |
| O=C(O)c1ccccc1C(c1ccc(O)cc1)c1ccc(O)cc1 | inactive | inactive | 2.44 µM (active) and inactive | – | inactive | inactive | inactive | inactive | – | – | – |
| CSCCC=O | inactive | inactive | inactive | 35.6 µM (active) | 19 µM (active) and 4.48 µM (active) | inactive | inactive | – | – | 75.8 µM (active) and 7.1 µM (active) | – |
| CCCCCCCC(=O)OC | inactive | inactive | inactive | inactive | inactive | inactive | inactive | – | – | inactive | – |
| Oc1cccc2ccccc12 | inactive | inactive | – | 36.5 µM (active) and 35.6 µM (active) | – | inactive | – | – | – | – | – |
| CCCCC(CC)COC(=O)CCCCC(=O)OCC(CC)CCCC (stereo unspecified) | inactive | inactive | inactive | 28.3 µM (active) | inactive and 35.6 µM (active) | inactive | inactive | inactive | – | – | – |
| CCCCCCCCC/C=C/CC1CC(=O)OC1=O (stereo unspecified) | inactive | inactive | inactive | 80 µM (active) and 39.9 µM (active) | inactive | inactive | inactive | inactive and 39.9 µM (active) | – | – | – |
